In the antibiotic and cytotoxicity screens of Wong et al. (2023) one finds cytotoxicity call data, which are given here for 42 compounds.

Among all 39,000 compounds or so, about 3,300 (8.5%) were called active. The sample holds actives, similar compounds and a random draw of the others, so the mix is not that of the screen.

The experiment relates to HepG2. Briefly: cytotoxicity call (relative viability < 0.9). Conditions: 10 µM.
Take `COc1ccc(S(=O)(=O)N(C)C[C@@H]2Oc3ccc(NC(=O)NC(C)C)cc3C(=O)N([C@H](C)CO)C[C@H]2C)cc1`: the cytotoxicity call was “inactive”.
With `Cc1noc(C)c1NC(=O)N(C)C[C@@H]1Oc2c(NC(=O)C3CC3)cccc2C(=O)N([C@H](C)CO)C[C@H]1C`, the cytotoxicity call is “inactive”.
With `C[C@H]1CCCCO[C@@H](CN(C)Cc2ccc3c(c2)OCO3)[C@@H](C)CN([C@@H](C)CO)C(=O)c2cc(NC(=O)Nc3ccc(F)cc3)ccc2O1` the entry was “inactive”.
For the compound `O=C1CN(S(=O)(=O)Cc2ccccc2)C[C@H]2[C@H](c3ccc(C#Cc4cccc(F)c4)cc3)[C@H](CO)N12`, the cytotoxicity call was “active”.
For the compound `C[C@@H]1CN([C@H](C)CO)C(=O)c2cccc(NS(=O)(=O)c3cn(C)cn3)c2O[C@@H]1CN(C)C(=O)Nc1ccc2c(c1)OCO2`, the cytotoxicity call is “inactive”.
With `C[C@@H]1CN([C@@H](C)CO)C(=O)c2cccc(NC(=O)CCCCCC(=O)Nc3ccccc3N)c2O[C@@H]1CN(C)Cc1ccc(Cl)c(Cl)c1` the entry was “inactive”.
With `CC(C)NC(=O)Nc1ccc2c(c1)C(=O)N([C@H](C)CO)C[C@H](C)[C@@H](CN(C)Cc1ccc(C(F)(F)F)cc1)OCCCC[C@H](C)O2` the entry was “inactive”; with `COC(=O)c1c(C(=O)OC)c2n(c(=O)c1-c1ccccc1)[C@@H]1c3ccccc3O[C@@](COCc3ccc(OC)cc3)([C@@H]1CO[Si](C)(C)C(C)(C)C)N2C`, “inactive”.
As to `C[C@@H]1CN([C@H](C)CO)C(=O)c2cc(NC(=O)Nc3ccc(F)cc3)ccc2O[C@@H](C)CCCCO[C@@H]1CN(C)C(=O)C1CCCCC1`, the cytotoxicity call is “inactive”.
With `COc1cc(C(=O)NCc2ccc(OCCN(C)C)cc2)cc(OC)c1OC.Cl` the entry was “inactive”.
With `C[C@@H]1CCCCO[C@@H](CN(C)Cc2ccc(C(F)(F)F)cc2)[C@H](C)CN([C@@H](C)CO)C(=O)c2cc(NC(=O)Nc3ccc(C(F)(F)F)cc3)ccc2O1` the entry was “inactive”.
With `COc1ccc2c3c([nH]c2c1)[C@@H](CO)N(CC1CCCC1)C[C@]13CCN(CC1)C(=O)Nc1cccc(c1)F` the entry was “inactive”.
As to `CC(=O)c1cccc(S(=O)(=O)N2[C@@H]3CC[C@@H](C3)[C@H]2c2nc3cccc(OCc4ccc(F)cc4)c3[nH]2)c1`, the cytotoxicity call is “inactive”.
`Cc1noc(C)c1NC(=O)Nc1ccc2c(c1)CC(=O)N([C@H](C)CO)C[C@H](C)[C@H](CN(C)S(=O)(=O)c1cn(C)cn1)O2`: the cytotoxicity call is “inactive”.
With `C[C@@H]1CCCCO[C@@H](CN(C)S(=O)(=O)c2ccc(Cl)cc2)[C@H](C)CN([C@@H](C)CO)C(=O)c2cc(NC(=O)NC3CCCCC3)ccc2O1` the entry was “inactive”.
For the compound `Cc1ccc(S(=O)(=O)n2cc([C@H]3CC(=O)N(C(=O)OCc4ccccc4)[C@H]3C(=O)Nc3cccc4cccnc34)c3ccccc32)cc1`, the cytotoxicity call is “inactive”.
With `Cc1ccc(S(=O)(=O)Nc2cccc3c2O[C@H](CN(C)S(=O)(=O)c2c(C)noc2C)[C@@H](C)CN([C@H](C)CO)C3=O)cc1` the entry was “inactive”; with `CCCCc1nc(-c2ccc(OCCCN(CC)CC)cc2)cn1-c1ccc(Oc2ccc(Cl)cc2)cc1`, “active”; with `C[C@@H]1CN([C@H](C)CO)C(=O)c2cc(NS(=O)(=O)c3ccc(Cl)cc3)ccc2O[C@H]1CN(C)Cc1ccc(Cl)c(Cl)c1`, “inactive”.
With `COc1ccc(S(=O)(=O)Nc2cccc3c2O[C@H](CN(C)Cc2ccc(Oc4ccccc4)cc2)[C@H](C)CN([C@@H](C)CO)C3=O)cc1` the entry was “active”; with `C[C@@H]1CN([C@H](C)CO)C(=O)c2cc(NC(=O)Nc3cccc4ccccc34)ccc2O[C@@H]1CN(C)Cc1ccccc1`, “active”.
As to `C[C@H]1CCCCO[C@@H](CN(C)S(=O)(=O)c2ccc(F)cc2)[C@@H](C)CN([C@@H](C)CO)C(=O)c2cc(NC(=O)CCC(F)(F)F)ccc2O1`, the cytotoxicity call is “inactive”.
`C[C@H]1CN([C@@H](C)CO)C(=O)c2cc(NC(=O)Nc3ccc4c(c3)OCO4)ccc2O[C@H]1CN(C)Cc1ccc(Oc2ccccc2)cc1`: the cytotoxicity call is “inactive”.
For `COc1ccc(NC(=O)Nc2ccc3c(c2)CC(=O)N([C@@H](C)CO)C[C@H](C)[C@@H](CN(C)Cc2ccc(Oc4ccccc4)cc2)O3)cc1`, the cytotoxicity call is “inactive”.
With `COc1ccccc1CN(C)C[C@H]1OCc2ccccc2-c2c(n(C)c3ccccc23)C(=O)N([C@H](C)CO)C[C@@H]1C` the entry was “active”.
Regarding `C[C@@H]1CN([C@@H](C)CO)C(=O)c2cc(NC(=O)Nc3ccc(C(F)(F)F)cc3)ccc2O[C@@H]1CN(C)S(=O)(=O)c1ccc(Cl)cc1`, the cytotoxicity call is “active”.
With `C[C@@H]1CCCCO[C@@H](CN(C)S(=O)(=O)c2ccc(Cl)cc2)[C@H](C)CN([C@H](C)CO)C(=O)c2cc(NC(=O)Nc3ccc(F)cc3)ccc2O1` the entry was “active”; with `CN1CCN(C(=O)C[C@@H]2C=C[C@@H](NC(=O)c3ccc4c(c3)OCO4)[C@H](CO)O2)CC1`, “inactive”; with `C[C@@H]1CN([C@@H](C)CO)C(=O)c2cc(NS(=O)(=O)c3ccc(F)cc3)ccc2O[C@@H](C)CCCCO[C@@H]1CN(C)C(=O)Nc1ccc(F)cc1`, “inactive”.
As to `CC(=O)N[C@@H](CCC(=O)O)C(=O)O`, the cytotoxicity call was “inactive”.
Consider `COc1ccc2c3c([nH]c2c1)[C@@H](CO)N(C[C@]13CCN(CC1)CC1CCCCC1)C(=O)Nc1cccc(c1)F`, for which the cytotoxicity call was “active”.
With `C[C@@H]1CN([C@@H](C)CO)C(=O)c2cc(NS(=O)(=O)c3ccccc3)ccc2O[C@@H](C)CCCCO[C@H]1CN(C)Cc1ccc(C(=O)O)cc1` the entry was “inactive”.
`CC(C)(C)c1ccc(-c2nc3ccccc3s2)cc1`: the cytotoxicity call was “inactive”.
In the case of `C[C@@H]1CN([C@H](C)CO)C(=O)Cc2cc(NC(=O)Nc3ccc(C(F)(F)F)cc3)ccc2O[C@H]1CN(C)C(=O)NC1CCCCC1`, the cytotoxicity call is “inactive”.
As to `C[C@@H]1CN([C@@H](C)CO)C(=O)c2cc(NC(=O)CCC(F)(F)F)ccc2O[C@@H](C)CCCCO[C@H]1CN(C)Cc1ccc2c(c1)OCO2`, the cytotoxicity call is “inactive”.
For the compound `Cc1noc(C)c1S(=O)(=O)N(C)C[C@H]1OCCCC[C@@H](C)Oc2ccc(NC(=O)Nc3ccccc3)cc2C(=O)N([C@@H](C)CO)C[C@@H]1C`, the cytotoxicity call is “active”.
With `COc1ccc(CN(C)C[C@H]2OCCCC[C@H](C)Oc3ccc(NC(=O)Nc4ccc(C(F)(F)F)cc4)cc3C(=O)N([C@@H](C)CO)C[C@H]2C)cc1` the entry was “active”; with `CCS(=O)(=O)N1C[C@]2(CCN(CC2)Cc2cccc(c2)OC)c2c(n(c3cc(ccc23)OC)C)[C@@H]1CO`, “inactive”; with `CC1(C)C=Cc2c(c3c(c4c(=O)c(-c5ccc(O)cc5)coc24)OC(C)(C)CC3)O1`, “inactive”.
`CC(=O)NCCCC[C@@H]1NC(=O)[C@H]2C[C@@H](C(=O)NCCCC[N+](C)(C)C)[C@@H](c3ccc(O)cc3)N2C1=O`: the cytotoxicity call was “active”.
With `O=C(NCc1cccc(F)c1)[C@@H]1[C@@H](CO)[C@@H]2Cn3c(cccc3=O)[C@H]1N2C(=O)c1cnccn1` the entry was “inactive”.
With `C[C@@H]1CCCCO[C@@H](CN(C)Cc2ccc(Cl)c(Cl)c2)[C@@H](C)CN([C@H](C)CO)C(=O)c2cc(NS(=O)(=O)c3ccc(Cl)cc3)ccc2O1` the entry was “inactive”.
